Among the data in ChEMBL document CHEMBL1961873, “Compounds: GSK PKIS; Assays: Nanosyn kinase panel” (2012) are inhibition values, retold here.

Structures are written as SMILES.

Assay [1] has as its system Tyrosine-protein kinase ABL1 (Homo sapiens), P00519 [E255K]. The conditions noted are these: at 0.1 µM.
For assay [2] the test system is unchanged. The note with it: at 1 µM.
Assay [3] relates to Tyrosine-protein kinase ABL1 (Homo sapiens), P00519 [H396P]. The conditions noted are these: at 0.1 µM.
The test system is the same in assay [4]. The note with it: at 1 µM.
Assay [5] concerns Tyrosine-protein kinase ABL1 (Homo sapiens), P00519 [M351T]. The conditions noted are these: at 0.1 µM.
Assay [6] shares this test system. The note with it: at 1 µM.
Assay [7] relates to Tyrosine-protein kinase ABL1 (Homo sapiens), P00519 [Q252H]. The conditions noted are these: at 0.1 µM.
The test system is the same in assay [8]. The note with it: at 1 µM.
For assay [9], the system named is Tyrosine-protein kinase ABL1 (Homo sapiens), P00519 [T315I]. The note with it: at 0.1 µM.
The target in assay [10] is Serine/threonine-protein kinase PAK 6 (Homo sapiens) (UniProt Q9NQU5). The conditions noted are these: at 1 µM.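 Note: values are mean percent inhibition of PAK6 kinase.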
Serine/threonine-protein kinase PAK 6 (Homo sapiens), sequence (Q9NQU5 whole entry, looked up): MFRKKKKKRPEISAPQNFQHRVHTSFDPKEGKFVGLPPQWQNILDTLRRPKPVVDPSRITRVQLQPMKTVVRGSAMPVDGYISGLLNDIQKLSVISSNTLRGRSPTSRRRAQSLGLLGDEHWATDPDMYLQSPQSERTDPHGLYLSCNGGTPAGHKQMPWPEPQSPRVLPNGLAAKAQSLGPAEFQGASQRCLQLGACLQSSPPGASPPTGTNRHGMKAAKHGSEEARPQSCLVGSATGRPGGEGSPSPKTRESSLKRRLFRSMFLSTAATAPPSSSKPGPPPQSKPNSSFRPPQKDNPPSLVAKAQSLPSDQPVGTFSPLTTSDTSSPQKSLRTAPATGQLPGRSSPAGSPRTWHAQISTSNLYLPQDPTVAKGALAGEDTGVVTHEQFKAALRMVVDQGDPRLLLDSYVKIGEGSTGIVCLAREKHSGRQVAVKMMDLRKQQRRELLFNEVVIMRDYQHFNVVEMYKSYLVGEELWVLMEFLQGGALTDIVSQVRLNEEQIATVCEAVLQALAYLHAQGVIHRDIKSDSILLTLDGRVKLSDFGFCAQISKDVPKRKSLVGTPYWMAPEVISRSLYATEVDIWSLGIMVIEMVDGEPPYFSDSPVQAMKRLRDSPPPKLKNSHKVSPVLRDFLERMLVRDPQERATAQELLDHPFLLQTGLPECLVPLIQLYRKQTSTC

As usually defined, the inhibition is the relative decrease from the control value, in per cent. On to `CS(=O)(=O)CCNCc1ccc(-c2ccc3ncnc(Nc4ccc(OCc5ccccc5)c(Cl)c4)c3c2)o1`, for which the inhibition in assay [1] came to 1.33%; in assay [2], 0.95%; in assay [3] it was 0.8%; in assay [4], 3.2%; in assay [5] it was 1.7%; in assay [6] it was 2.85%. Also, the results for the inhibition in assay [7], in assay [8] and in [9] were 1.92%, 3.15% and 1.4%, respectively.

As to `CS(=O)(=O)Nc1ccc(N/C=C2\C(=O)Nc3ccccc32)cc1`, the inhibition in assay [10] is -8.06%; in [1] it was -0.28%; in assay [2], 3.16%; in [3], -0.26%; in assay [4], 10.9%; in [5] it was 1.98%. In addition, the inhibition was found to be 16.4% in assay [6], 1.09% in assay [7], 11% in assay [8] and 0.68% in assay [9].

Consider `CS(=O)(=O)CCNCc1ccc(-c2ccc3ncnc(Nc4ccc(OCc5cccc(F)c5)c(C(F)(F)F)c4)c3c2)o1`, for which the inhibition turned out to be 4.46% in assay [1]; 3.49% in assay [2]; 4.63% in assay [3]; 3.75% in [4]; 4.03% in assay [5]; 1.37% in assay [6]. The inhibition is 4.26% in assay [7], 2.45% in assay [8] and 1.73% in assay [9].

`COc1ccc(-c2coc3ncnc(N)c23)cc1`: the inhibition in [10] is -1.23%; in assay [1], 3.51%; in assay [2], 9.75%; in [3], 5.34%; in [4], 11.3%; in [5], 3.43%. Moreover, the inhibition in assay [6] is 8.4%; in assay [7] it was 5.31%; in assay [8], 9.48%; in assay [9], 1.41%.

As to `CCCN1CCC=C(c2ccc(Nc3nc(Nc4ccccc4C(N)=O)c4cc[nH]c4n3)c(C)c2)C1`, the inhibition was -5.41% in assay [10]; -0.02% in assay [1]; 5.11% in [2]; 2.87% in assay [3]; 7.11% in assay [4]; 1.17% in assay [5]. Besides, the inhibition came to 5.02% in assay [6], 3.91% in [7], 8.95% in assay [8] and 1.37% in assay [9].

For `COc1cc(C=NNc2ncnc3c2cnn3-c2ccccc2)ccc1O`, the inhibition in assay [10] was found to be 2.62%; in assay [1], 24.9%; in assay [2], 77.9%; in assay [3], 40.3%; in [4], 84.9%; in assay [5] it was 40.1%. Further, the inhibition is 88.5% in [6], 50.5% in assay [7], 88.7% in [8] and 32% in assay [9].

In the case of `CCn1c(-c2nonc2N)nc2c(C#CC(C)(C)O)nc(OC[C@@H](N)c3ccccc3)cc21`, the inhibition was 91.4% in [10]; -1.82% in assay [1]; 1.65% in assay [2]; 0.8% in [3]; -0.27% in assay [4]; 1.41% in [5]. Moreover, the inhibition is 0.68% in assay [6], 0.61% in assay [7], -0.28% in assay [8] and 0.08% in [9].

Turning to `COC(=O)Nc1nc2cc(Oc3ccc(NC(=O)Nc4cccc(C(=O)O)c4)cc3)ccc2[nH]1`, the inhibition was 4.26% in assay [10]; -4.91% in [1]; 3.52% in assay [2]; 0.4% in assay [3]; 9.38% in [4]; 3.52% in assay [5]. In addition, the inhibition is 19.9% in [6], 1.92% in assay [7], 14.4% in assay [8] and 2.13% in [9].

As to `CCc1cccc(NC(=O)Nc2ccc(Oc3ccc4nc(NC(=O)OC)[nH]c4c3)cc2)c1`, the inhibition in assay [10] was 1.29%; in assay [1] it was 6.09%; in [2], 14.3%; in [3], 34%; in assay [4] it was 51.8%; in assay [5], 48.6%. For the same compound, the inhibition in assay [6] worked out at 57.9%; in [7], 48.4%; in assay [8], 60.8%; in assay [9] it was 40.6%.

In the case of `COc1cc2c(cc1Nc1nc(N3CCc4ccccc43)c3cc[nH]c3n1)N(C(=O)CN(C)C)CC2`, the inhibition in assay [10] is -0.54%; in assay [1], 0.52%; in assay [2], 1.73%; in assay [3], 0.54%; in assay [4], -0.96%; in assay [5] it was 0.88%. In addition, the inhibition was -0.63% in assay [6], 1.56% in assay [7], 2.24% in assay [8] and 1.05% in assay [9].

Take `c1cnn2ncc(-c3ccnc(Nc4ccc5c(c4)OCCO5)n3)c2c1`: the inhibition in [10] was found to be 9.62%; in [1], 4.75%; in assay [2] it was 20.4%; in [3] it was 6.51%; in assay [4] it was 34.4%; in [5], 6.73%. In addition, the inhibition was 40.9% in assay [6], 9.02% in [7], 40.7% in assay [8] and 6.27% in assay [9].

For the compound `COc1ccc(-c2ccncc2)cc1C(N)=O`, the inhibition was 2.26% in [1]; 3.56% in assay [2]; 4.08% in [3]; 3.48% in assay [4]; -0.68% in assay [5]; -0.45% in [6]. For the same compound, the inhibition in [7] came to 3.19%; in [8], 2.33%; in assay [9], 2.27%.

As for `CCn1c(-c2nonc2N)nc2ccncc21`, the inhibition in assay [10] was -3.52%; in [1], 1.78%; in assay [2], -1.53%; in assay [3], -0.24%; in assay [4], -0.08%; in [5], 0.64%. For the same compound, the inhibition in assay [6] was 3.06%; in assay [7], 3.21%; in assay [8], -0.21%; in assay [9], -0.01%.

For `CN(C)c1cc2c(Nc3ccc4nc(Cc5ccccc5)[nH]c4c3)ncnc2cn1`, the inhibition is -5.69% in [10]; 3% in [1]; 2.89% in [2]; 6.52% in assay [3]; 4.37% in assay [4]; 2.81% in assay [5]. Also, the inhibition was 3.14% in [6], 6.01% in assay [7], 5.74% in assay [8] and 5.24% in [9].

With `Cc1nn(C)c2cc(N(C)c3ccnc(Nc4cccc(S(N)(=O)=O)c4)n3)ccc12`, the inhibition was -9.82% in assay [10]; 27.9% in assay [1]; 73.7% in assay [2]; 58.2% in assay [3]; 90% in [4]; 58.2% in [5]. The inhibition in assay [6] stood at 90.2%; in assay [7], 45.7%; in assay [8], 85.4%; in [9], 20.3%.

Regarding `Cc1nnc(-c2ccc(C)c(-c3ccc(C(=O)Nc4cccc(C#N)c4)cc3)c2)o1`, the inhibition was -7.37% in assay [10]; 2% in [1]; 4.21% in [2]; -0.02% in assay [3]; 3.51% in [4]; -0.06% in assay [5]. Further, the inhibition in assay [6] is 2.91%; in [7] it was 3.04%; in assay [8], 4.21%; in assay [9], 1.53%.

On to `CC1=C(C(=O)Nc2ccc3[nH]ncc3c2)C(c2ccc(F)cc2)NC(=O)N1` (configuration not stated), for which the inhibition in assay [10] was -1.9%; in assay [1], -0.56%; in [2] it was 4.16%; in assay [3], 1.62%; in [4], 1.78%; in [5] it was 1.52%. Also, the inhibition in assay [6] worked out at 3.88%; in [7], 2.07%; in assay [8] it was 3.37%; in assay [9], 0.1%.
